High-throughput results deposited in PubChem by several laboratories.
An excerpt weighted towards active compounds, which were near 2.2% of everything screened.
dFosB act-1: activators of mouse delta FosB homodimer; 340,000 tested, 0.99% active; AID 493131; activation, % at 25 µM; purified delta FosB, TAMRA-CDK5 oligo fluorescence polarization; percent of positive-control signal above neutral wells;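 active = mean activation above about 17%, with every replicate also reaching it, limit read from the data, passing the limit was not always enough; inconclusive = only one of the two conditions met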
Target sequence (P13346 whole entry, looked up): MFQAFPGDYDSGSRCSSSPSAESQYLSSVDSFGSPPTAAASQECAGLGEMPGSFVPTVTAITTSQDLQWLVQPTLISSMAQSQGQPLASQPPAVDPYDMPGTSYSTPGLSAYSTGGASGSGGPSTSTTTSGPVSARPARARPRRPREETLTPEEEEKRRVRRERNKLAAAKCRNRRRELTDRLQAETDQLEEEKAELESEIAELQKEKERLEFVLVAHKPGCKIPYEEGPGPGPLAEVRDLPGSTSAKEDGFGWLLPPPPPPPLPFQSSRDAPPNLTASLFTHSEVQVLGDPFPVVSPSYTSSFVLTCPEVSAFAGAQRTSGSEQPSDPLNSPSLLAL
PolyA inhibitor: yeast polyadenylation inhibition | S. cerevisiae SKY197-pL101 polyadenylation reporter, beta-gal luminescence; efflux-impaired pdr1/pdr3 knockout yeast; score 100 = 6 SD above DMSO | 300,000 tested, 0.02% active | activity score, % at 12 µM | AID 1875;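 active = lowest replicate activity score at least 50, where 100 means six control SD above control mean; inconclusive = lowest score under 50 but half or more replicates reach 50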;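 also: yeast exposed to compound for 9 h at 30 °C; higher score means more reporter readthrough which indicates perturbed polyadenylation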
NLRP3 yeast inh: blocks the NALP3 inflammasome reconstituted in yeast; Yeast reconstituted NLRP3/ASC/caspase-1, beta-gal luminescence, 24 h; inhibition, % at 10 µM; 330,000 tested, 0.39% active; AID 2825;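 active = inhibition of 50% or more; inactive = inhibition below 50%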;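 also: plate controls were induced DMSO wells for no effect and uninduced yeast grown without galactose for full effect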
NALP1 yeast inh: inhibitors of NALP1 inflammasome in yeast | 280,000 tested, 0.61% active | S. cerevisiae NALP1/ASC/caspase-1 growth, X-gal OD620, 72 h | inhibition, % at 10 µM | AID 2071; in the data active = inhibition mostly above about 24%, no sharp cut-off; inactive = mostly below about 32%
EBNA-1 inhibitor: blocks EBNA-1 binding to DNA; EBNA-1 DNA binding, fluorescence polarization; inhibition, % at 14.8 µM; 300,000 tested, 0.34% active; AID 1950; in the data active = inhibition above about 28%
ZTA DNA inh: counter-screen for EBNA-1 inhibitors: inhibitors of Epstein-Barr virus ZTA. P03206. ZTA-DNA binding, fluorescence polarization. inhibition, % at 11 µM. 320,000 tested, 0.15% active. AID 2234; in the data active = inhibition above about 33%
Target sequence (P03206 whole entry, looked up): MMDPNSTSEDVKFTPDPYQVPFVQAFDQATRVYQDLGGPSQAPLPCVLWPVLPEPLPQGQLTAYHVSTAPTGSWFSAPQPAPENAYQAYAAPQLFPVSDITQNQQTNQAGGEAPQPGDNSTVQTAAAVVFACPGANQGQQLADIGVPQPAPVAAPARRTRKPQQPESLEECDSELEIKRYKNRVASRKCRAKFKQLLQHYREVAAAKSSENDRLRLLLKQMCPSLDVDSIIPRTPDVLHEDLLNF
dFosB act-2: enhances mouse delta FosB homodimer binding to DNA. shares compounds with dFosB act-1. purified delta FosB, TAMRA-CDK5 oligo fluorescence polarization; normalised: neutral wells 0, positive control 100. activation, % at 24.9 µM. 2,400 tested, under 10 active;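 active = highest replicate activation at or above 34% and every replicate reaching that threshold; inconclusive = meets only one of the two criteria; inactive = meets neither criterion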;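 also: higher polarization means more probe DNA bound by delta FosB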
* marks the source's active call; other numbers are inactive results; ? = inconclusive; / = no result given.

SMILES	dFosB act-1	PolyA inhibitor	NLRP3 yeast inh	NALP1 yeast inh	EBNA-1 inhibitor	ZTA DNA inh	dFosB act-2
O=C(COc1ccc(/C=N/NC(=O)c2ccccc2Br)cc1)Nc1ccccc1	-11	-2	14	-6	-3	-1	/
O=C(Nc1cccnc1)c1cc(-c2cccc(Cl)c2)on1	57*	-7	42	6	2	-7	2
CC(=O)c1ccccc1NC(=O)COC(=O)c1cc2ccccc2[nH]1	9	/	25	/	/	30	/
Cc1ccc(C)c(NC(=O)Cn2cc(C(=O)C3CC3)c3ccccc32)c1	72*	-9	25	14	-13	-26	0
CCCNC(=O)C(Cc1ccc(OC)cc1)NC(=O)c1ccc(Cl)cc1 (configuration not stated)	-11	/	5	/	/	-19	/
O=C(CCCCC(=O)NN=Cc1ccc(Cl)cc1)NN=Cc1ccc(Cl)cc1	25*	/	/	/	/	/	1
CN(CCOc1ccc(Cl)cc1)C(=O)c1cccc(S(=O)(=O)N2CCN(c3ccccc3)CC2)c1	-14	/	/	/	/	/	/
C=CCn1c(SCC(=O)Nc2ccc(F)cc2F)nc2c([nH]c3ccccc32)c1=O	3	21	19	30	3	21	/
CCN(CC)CCNC(=S)Nc1ccc2nc(N3CCN(C)CC3)cc(C)c2c1	24*	7	13	0	-3	2	0
CCOC(=O)Nc1ccc2c(c1)N(C(=O)CN)c1ccccc1CC2	30*	-4	14	2	-6	-7	-1
O=C(OCC(=O)c1ccc(Cl)cc1Cl)c1ccc2c(c1)C(=O)N(c1cccc3ncccc13)C2=O	7	-13	1	7	7	-20	/
CNc1nc(Nc2ccc(C(C)=O)cc2)nc(OC(C(F)(F)F)C(F)(F)F)n1	44*	12	-2	0	-9	-22	-1
COCC(C)NS(=O)(=O)c1ccc(C(=O)NCCCn2ccc3ccccc32)cc1 (configuration not stated)	-5	-3	11	1	0	0	/
Cc1cc(C)c(NC(=O)CSc2nc3ncc(Cl)cc3[nH]2)c(C)c1	15	-19	11	16	-6	3	/
COCCn1nnnc1C(c1ccc(OC)c(OC)c1)N1CCN(C(=O)c2ccco2)CC1 (configuration not stated)	-2	2	18	1	2	11	/
Cc1c(NC(=O)Cc2ccccc2)cccc1C(=O)NN1C(=O)c2ccccc2C1=O	23*	-1	10	34	-1	-10	9
O=C(NCc1ccc(Cl)cc1)C1CCC(CNS(=O)(=O)c2ccccc2)CC1 (configuration not stated)	1	-7	12	3	9	6	/
Nc1nccc(-c2cc(-c3ccc(Cl)cc3Cl)no2)n1	93*	-18	-15	5	-2	-8	-15
CCOc1ccccc1NC(=O)Cn1nnc(C(=O)NCc2ccco2)c1N	28*	-8	10	12	-8	-18	4
Cc1ccc(N(C(=O)c2snc(C(N)=O)c2N)C(C(=O)NCc2ccccc2)c2ccncc2)c(C)c1 (configuration not stated)	-16	11	23	-1	-1	-16	/
COc1ccc(Cl)cc1NC(=O)c1nnn(CC(=O)Nc2ccc(OC)c(OC)c2)c1N	94*	0	13	26	8	0	2
O=C(NNC(=O)c1ccccc1Cl)c1ccc2c(c1)OCCO2	9	/	9	/	/	/	/
Cc1nn(CC(=O)Nc2ccc(Cl)cc2)c(=O)c2cc(-c3ccccc3)nn12	30*	2	10	29	9	-2	-2
COc1cccc(Nc2nc(N)nc(-c3oc4ccccc4c3C)n2)c1	60*	-25	32	-3	5	2	0
Cc1ccc(NC(=O)Cn2nc(C)c([N+](=O)[O-])c2C)cc1Cl	28*	18	/	10	/	/	0
SMILES	dFosB act-1	PolyA inhibitor	NLRP3 yeast inh	NALP1 yeast inh	EBNA-1 inhibitor	ZTA DNA inh	dFosB act-2
Cc1ccc(NC(=O)Nc2ccc3c(c2)C(=O)OC3)cc1Cl	29*	9	20	/	0	-2	3
CN(CC(=O)Nc1ccc(F)cc1)C(=O)CN1C(=O)NC2(CCCC2)C1=O	-2	/	2	/	/	/	/
ClC(CCN1CCN(Cc2ccccc2)CC1)c1ccccc1 (configuration not stated)	7	-18	13	/	4	6	/
COc1ccc(NC(=O)Cn2nnc(C(=O)NCc3ccc4c(c3)OCO4)c2N)cc1	7	1	2	12	1	-2	/
NC1=NC2(CCC(c3ccccc3)CC2)n2c(nc3ccccc32)N1 (configuration not stated)	34*	-7	2	-2	-9	8	2
Cc1ccc(C(Sc2ccccc2)C(Cn2cncn2)C(=O)c2ccccc2)cc1 (configuration not stated)	24*	-10	2	13	-4	1	0
Cc1ccc(NC(=O)Cn2cnc3c(=O)n(C)c(=O)n(C)c32)c(C)c1	2	9	6	-4	5	-6	/
Cc1cc(C)cc(NC(=O)Cn2nnc(C(=O)NCc3ccco3)c2N)c1	32*	-4	5	15	-3	-2	7
COc1ccccc1/C=N/NC(=O)c1ccc(NC(=O)c2cccc([N+](=O)[O-])c2)cc1	/	-8	4	-10	-18	5	/
COc1cccc(-c2ncc3ccccc3c2COC(=O)c2ccc(F)cc2)c1	-7	/	18	/	/	0	/
COC(=O)c1c(NC(=O)CN2C(=O)C(=O)N(C(C)C)C2=O)sc(C)c1C	-9	/	10	/	/	3	/
CN(C)c1ccc(/C=C2\Oc3ccc(C#Cc4cccc(N)c4)cc3C2=O)cc1	-71	/	0	/	/	/	/
CCC(=O)N1CCN(c2ccc(NC(=O)c3ccc(N4CCCC4)c([N+](=O)[O-])c3)cc2)CC1	-4	-3	2	14	15	-5	/
Cc1cccc(NC(=O)Nc2ccc(C)cc2Br)c1	20*	-4	18	38	8	14	5
CC(=O)Nc1ccc(NC(=O)CSc2nnc(NC(=O)Cc3ccc(F)cc3)s2)cc1	24*	5	2	-2	9	5	0
Cc1sc2ncnc(N3CCC(C(=O)Nc4nc(-c5ccc(F)cc5)cs4)CC3)c2c1C	18*	-33	31	/	4	7	-1
COc1ccc2nc(NC(=O)c3cccc(-c4cc5ccccc5oc4=O)c3)sc2c1	44*	-9	14	25	44*	14	0
NS(=O)(=O)c1cccc(NC(=O)c2cc(=O)c3ccccc3o2)c1	19*	13	18	-2	-16	-3	-2
CN1CCN(C(c2ccc(F)cc2)c2ccc3cccnc3c2O)CC1 (configuration not stated)	3	/	/	/	/	/	/
CCOCCOC(=O)c1[nH]c2c(c1C)C(=O)CC(c1ccc(N(C)C)cc1)C2 (configuration not stated)	0	1	0	34	4	-3	/
CC(=O)c1cccc(NC(=O)CC2S/C(=N/N=C/c3cccs3)NC2=O)c1 (configuration not stated)	40*	6	-1	12	-3	0	-6
